Results filed as inconclusive are left out. The source made the active and inactive calls. Calls follow the shape of the dose curve; as a rule, active = well fitted cell-killing curve with a large enough effect; inconclusive = small, poorly fitted or top-dose-only effect, or effect the other way; inactive = no such curve, though single readings can be large or run the other way.

Among the data in PubChem BioAssay (NCATS) are Potency values, retold here.
Potency is read from the fitted curve at half-maximal effect.

The nature of one experiment: Quantitative High-Throughput drug screen in 47 multiple myeloma cell lines against the NCATS MIPE library collection: AMO1_DSMZ cell viability assay (AID 1918927; also: nearly all actives have a fitted effect of over 30% in size). The settings on record: AMO1 myeloma cells viability, CellTiter-Glo ATP luminescence, 48 h; series mostly up to 45.8 µM. The method, boiled down: (§1)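 CellTiter-Glo ATP luminescence gave viability after 48 h compound treatment at 37C of 500 multiple myeloma cells per well. Normalisation used DMSO-only wells as 100% and media-only wells as 0% viability; primary qHTS of approved and investigational drugs.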
For orientation: In ATP-based viability assays light output follows the ATP content of the culture.
On to `c1ccc2c(CCNc3ccc(Nc4ccncc4)cc3)c[nH]c2c1`, for which the Potency was 1.48 µM (active).

For `COc1cccc(Nc2c(C(N)=O)cnc3c(C)cc(S(=O)(=O)c4cccc(C(=O)N(C)C)c4)cc23)c1`, the Potency is 12.9 µM (active). Turning to `CCCn1c(=O)c2[nH]c(-c3cnn(Cc4cccc(C(F)(F)F)c4)c3)nc2n(CC)c1=O`, the Potency result was “inactive”. Consider `COc1cc(C(C)C)c2c(c1)S(=O)(=O)N(COc1cc(=O)n3cccc(OCCN4CCCCC4)c3n1)C2=O`, for which the Potency is 13.2 µM (active). With `Cc1cn(-c2cc(NC(=O)c3ccc(C)c(Nc4nccc(-c5cccnc5)n4)c3)cc(C(F)(F)F)c2)cn1`, the Potency entry was “inactive”. Regarding `C[C@H]1C[C@@H]2[C@@H]([C@@H](O)C[C@@]3(C)[C@H]2CC[C@]3(O)C(=O)CO)[C@@]2(C)C=CC(=O)C=C12`, the Potency result was “inactive”. For `COc1cc2c(Oc3ccc(NC(=O)C4(C(=O)Nc5ccc(F)cc5)CC4)cc3F)ccnc2cc1OCCCN1CCOCC1`, the Potency was 5.26 µM (active). `COC(=O)C1=C(C)NC(C)=C(C(=O)OCCN2CCN(C(c3ccccc3)c3ccccc3)CC2)C1c1cccc([N+](=O)[O-])c1` (stereo not drawn): the Potency result is “inactive”.

A short description of the next experiment: Quantitative High-Throughput drug screen in 47 multiple myeloma cell lines against the NCATS MIPE library collection: ARP1_JJKsccF8 cell viability assay (AID 1918928; also: nearly all actives have a fitted effect of over 40% in size). The settings on record: ARP1 myeloma cells viability, CellTiter-Glo ATP, 48 h; series mostly up to 45.8 µM. In a few lines:
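Each line was plated at 500 cells/well and treated 48 h with library drugs. Viability came from CellTiter-Glo luminescence relative to DMSO and cell-free medium controls.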
Turning to `Cc1ccc(C(N)=O)cc1Nc1nccc(-c2cn(C(C)C)c3cnccc23)n1`, the Potency is 6.62 µM (active). The same measure, in the same setting: next, `N#CCNC(=O)c1ccc(-c2ccnc(Nc3ccc(N4CCOCC4)cc3)n2)cc1`: 16.6 µM (active); `C#Cc1cccc(Nc2ncnc3cc(OC)c(OCCCCCCC(=O)NO)cc23)c1`: 0.118 µM (active); `C[C@@H](Oc1cc(-n2cnc3ccc(CN4CCN(C)CC4)cc32)sc1C(N)=O)c1ccccc1C(F)(F)F`: 0.105 µM (active). On the same count and under the same terms, then `CN(c1ncccc1CNc1nc(Nc2ccc3c(c2)CC(=O)N3)ncc1C(F)(F)F)S(C)(=O)=O`, with 9.35 µM (active); and `O=C1CCC[C@@H]2[C@H]3CCC[N+]4([O-])CCC[C@@H](CN12)[C@@H]34` (stereo partly drawn), with “inactive”. Take `COC(=O)C[C@](O)(CCCC(C)(C)O)C(=O)O[C@@H]1C(OC)=C[C@]23CCCN2CCc2cc4c(cc2[C@H]13)OCO4`: the Potency result is “inactive”. For `CCN(CC)CCCCNc1ncc2cc(-c3cc(OC)cc(OC)c3)c(NC(=O)NC(C)(C)C)nc2n1`, the Potency is 23.5 µM (active).

As to `Cc1ccc(NC(=O)C2(c3ccc4c(c3)OC(F)(F)O4)CC2)nc1-c1cccc(C(=O)O)c1`, the Potency was 0.0264 µM (active). Still for that read-out and setting: then `CCCCN1CCC(CNC(=O)c2c3n(c4ccccc24)CCCO3)CC1`, with 20.9 µM (active); and `Fc1cc(-c2cccc3ncc(-c4cnn(C5CCNCC5)c4)nc23)cc(F)c1CN1CCOCC1`, with 16.6 µM (active); and `COc1ccc(-n2nc(C(N)=O)c3c2C(=O)N(c2ccc(N4CCCCC4=O)cc2)CC3)cc1`, with “inactive”.

With `O=C(CCCCCCNC(=O)c1cnc(N(c2ccccc2)c2ccccc2)nc1)NO`, the Potency was 2.96 µM (active). Take `O=C(CCCCCCC(=O)Nc1ccc([C@H]2O[C@@H](CSc3nc(-c4ccccc4)c(-c4ccccc4)o3)C[C@@H](c3ccc(CO)cc3)O2)cc1)NO`: the Potency was 10.5 µM (active). For the compound `COc1ccc(OC)c(-c2nnc3ccc(-c4ccc(OC)c(O[C@@H]5CCOC5)c4)nn23)c1`, the Potency was 18.7 µM (active). Turning to `C[C@@H](Oc1cc(-c2cnn(C3CCNCC3)c2)cnc1N)c1c(Cl)ccc(F)c1Cl`, the Potency is 8.33 µM (active). As to `CCN1CCN(CC(=O)Nc2ccc(-c3cccc4c(=O)cc(N5CCOCC5)oc34)c3sc4ccccc4c23)CC1`, the Potency is 0.264 µM (active). For the compound `OCc1ccc(-c2ccc(-c3ccc(CO)s3)o2)s1`, the Potency was 18.7 µM (active).

Take `O=C(c1ccc(Nc2nccc(-c3cc4ccccc4s3)n2)cc1)N1CCC(N2CCCC2)CC1`: the Potency was 13.2 µM (active). As for `O=C(Nc1cn[nH]c1-c1nc2ccc(CN3CCOCC3)cc2[nH]1)NC1CC1`, the Potency was 4.18 µM (active). On the same count and under the same terms, then `CC(C)c1ccc(Cn2ccc3c4c(N)nc(NC5CC5)nc4ccc32)cc1`, with 4.18 µM (active); and `COc1cc2c(cc1-c1c(C)noc1C)ncc1[nH]c(=O)n([C@H](C)c3ccccn3)c12`, with 0.332 µM (active). For `OCCCNc1cc(-c2ccnc(Nc3cccc(Cl)c3)n2)ccn1`, the Potency is 0.105 µM (active). Turning to `CC(C)(C)OC(=O)Nc1ccc(-c2cc(C(=O)NCCCCCCC(=O)NO)no2)cc1`, the Potency is 0.743 µM (active). On to `NC(=O)Nc1cc(-c2cccc(F)c2)sc1C(=O)N[C@H]1CCCNC1`, for which the Potency is 3.72 µM (active). On the same count and under the same terms, next, `Nc1nccc(Oc2ccc(NC(=O)c3c[nH]cc(-c4ccc(F)cc4)c3=O)cc2F)c1Cl`: 14.8 µM (active); `O=C(Cc1ccc(-c2ccc(OCCN3CCOCC3)cc2)cn1)NCc1ccccc1`: 0.0166 µM (active).

The nature of a further experiment: Quantitative High-Throughput drug screen in 47 multiple myeloma cell lines against the NCATS MIPE library collection: ARD_JJKsccE7 cell viability assay (AID 1918929). The conditions noted are these: ARD myeloma cell line viability, CellTiter-Glo, 48 h; series mostly up to 45.8 µM. In a few lines:
as §1
Consider `Cc1ccc(C(N)=O)cc1Nc1nccc(-c2cn(C(C)C)c3cnccc23)n1`, for which the Potency is 3.72 µM (active). Consider `N#CCNC(=O)c1ccc(-c2ccnc(Nc3ccc(N4CCOCC4)cc3)n2)cc1`, for which the Potency entry is “inactive”. Turning to `C#Cc1cccc(Nc2ncnc3cc(OC)c(OCCCCCCC(=O)NO)cc23)c1`, the Potency was 0.0743 µM (active). As to `C[C@@H](Oc1cc(-n2cnc3ccc(CN4CCN(C)CC4)cc32)sc1C(N)=O)c1ccccc1C(F)(F)F`, the Potency is 0.0264 µM (active). In the case of `O=C1CCC[C@@H]2[C@H]3CCC[N+]4([O-])CCC[C@@H](CN12)[C@@H]34` (stereo partly drawn), the Potency result was “inactive”.

As for `CCN(CC)CCCCNc1ncc2cc(-c3cc(OC)cc(OC)c3)c(NC(=O)NC(C)(C)C)nc2n1`, the Potency is 23.5 µM (active).

As for `Cc1ccc(NC(=O)C2(c3ccc4c(c3)OC(F)(F)O4)CC2)nc1-c1cccc(C(=O)O)c1`, the Potency is 0.0469 µM (active).

Turning to `CCCCN1CCC(CNC(=O)c2c3n(c4ccccc24)CCCO3)CC1`, the Potency was 16.6 µM (active). Same read-out and setting: next, `COc1ccc(-n2nc(C(N)=O)c3c2C(=O)N(c2ccc(N4CCCCC4=O)cc2)CC3)cc1`: “inactive”; `O=C(CCCCCCC(=O)Nc1ccc([C@H]2O[C@@H](CSc3nc(-c4ccccc4)c(-c4ccccc4)o3)C[C@@H](c3ccc(CO)cc3)O2)cc1)NO`: “inactive”; `COc1ccc(OC)c(-c2nnc3ccc(-c4ccc(OC)c(O[C@@H]5CCOC5)c4)nn23)c1`: 16.6 µM (active). On to `C[C@@H](Oc1cc(-c2cnn(C3CCNCC3)c2)cnc1N)c1c(Cl)ccc(F)c1Cl`, for which the Potency was 11.8 µM (active). `CCN1CCN(CC(=O)Nc2ccc(-c3cccc4c(=O)cc(N5CCOCC5)oc34)c3sc4ccccc4c23)CC1`: the Potency was 0.0118 µM (active).

On to `OCc1ccc(-c2ccc(-c3ccc(CO)s3)o2)s1`, for which the Potency entry is “inactive”. As to `O=C(c1ccc(Nc2nccc(-c3cc4ccccc4s3)n2)cc1)N1CCC(N2CCCC2)CC1`, the Potency is 9.35 µM (active). On to `O=C(Nc1cn[nH]c1-c1nc2ccc(CN3CCOCC3)cc2[nH]1)NC1CC1`, for which the Potency is 3.72 µM (active). Consider `CC(C)c1ccc(Cn2ccc3c4c(N)nc(NC5CC5)nc4ccc32)cc1`, for which the Potency is 3.32 µM (active).

For `COc1cc2c(cc1-c1c(C)noc1C)ncc1[nH]c(=O)n([C@H](C)c3ccccn3)c12`, the Potency is 0.296 µM (active). As for `OCCCNc1cc(-c2ccnc(Nc3cccc(Cl)c3)n2)ccn1`, the Potency is 0.0743 µM (active). On the same count and under the same terms, then `CC(C)(C)OC(=O)Nc1ccc(-c2cc(C(=O)NCCCCCCC(=O)NO)no2)cc1`, with 0.935 µM (active); and `NC(=O)Nc1cc(-c2cccc(F)c2)sc1C(=O)N[C@H]1CCCNC1`, with 0.526 µM (active).

For the compound `Nc1nccc(Oc2ccc(NC(=O)c3c[nH]cc(-c4ccc(F)cc4)c3=O)cc2F)c1Cl`, the Potency was 6.62 µM (active). On to `O=C(Cc1ccc(-c2ccc(OCCN3CCOCC3)cc2)cn1)NCc1ccccc1`, for which the Potency is 0.0166 µM (active).
